# Compound activity: PubChem BioAssay, National Center for Advancing Translational Sciences (NCATS)
# TDP1 cell noCPT: qHTS for Inhibitors of human tyrosyl-DNA phosphodiesterase 1 (TDP1): qHTS in cells in absence of CPT; DT40 Tdp1-/- hTDP1 cells, no CPT, ATP luminescence, 48 h; Potency, µM (highest dose often 46.2 µM), for inactives: top-dose activity change, negative = growth inhibition, hits mostly inhibitors; hit rate 15% among 420,000; further: potency means the concentration at half of the fitted maximal effect; nearly all actives have a fitted effect of over 55% in size
#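 Seeded 400 DT40-hTDP1 cells/well (vehicle DMSO, no 20 nM CPT); pinned compounds; ≥48 hr at 37 °C; CellTiter-Glo luminescence as viability measure.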
# IL-1B inflam inh: qHTS for Inhibitors of Inflammasome Signaling: IL-1-beta AlphaLISA Primary Screen | THP-1 LPS/ATP IL-1B secretion, AlphaLISA, 16 h; hits give low values | activity change, % at 57.5 µM | hit rate 4.7% among 360,000; in the data active means activity change below about -50%; inconclusive means mostly about -30% to -49%
#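 Secreted IL-1B measured by AlphaLISA bead assay after 16 h compound exposure of THP-1 cells; compounds (final up to 57.5 uM) added 1 h before LPS (250 ng/mL) and ATP (1.25 mM) stimulation; lower signal means less secretion.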
# HT1080 IDH1KD tx: qHTS for induction of synthetic lethality in tumor cells producing 2HG: qHTS for the HT-1080-IDH1KD cell line. HT-1080 IDH1 knockdown viability, ATP luminescence, 48 h. Potency, µM (doses to about 46.1 µM), without a hit: at the top dose activity, negative = toxicity, usual class: cytotoxic. hit rate 2% among 360,000. AID 686971, 2013;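 further: potency means the concentration at half of the fitted maximal effect; 0% = DMSO wells and -100% = cell-free medium wells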
#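 Using the IDH1-knockdown HT-1080 line run in the same batch and compound series as the NT line, viability after 48 h at 37 °C was determined by CellTiter-Glo luminescence and expressed as % activity.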
# TDP1 cell CPT: qHTS for Inhibitors of human tyrosyl-DNA phosphodiesterase 1 (TDP1): qHTS in cells in presence of CPT. chicken DT40 Tdp1-/-;hTDP1 cells + 20 nM CPT, ATP luminescence, 48 h. Potency, µM (series often up to 46.2 µM), for inactives: at the top dose activity change, negative = growth inhibition, usual class: inhibitors. hit rate 12% among 420,000; further: potency means the concentration at half of the fitted maximal effect; nearly all actives have a fitted effect of over 55% in size
#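 Cell growth measured by CellTiter-Glo luminescence after a minimum 48 h, 37 C compound exposure with 20 nM CPT in Tdp1-knockout DT40 cells stably expressing hTDP1, seeded 400/well; qHTS titration format.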
# HT1080NT lethal: qHTS for induction of synthetic lethality in tumor cells producing 2HG: qHTS for the HT-1080-NT fibrosarcoma cell line; HT-1080-NT fibrosarcoma viability, CellTiter-Glo ATP luminescence, 48 h; Potency, µM (top dose mostly 46.1 µM), without a hit: at the top dose activity, negative = less viability, usual class: cytotoxic; hit rate 1.6% among 360,000; AID 686970, 2013;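 further: NT is the 2HG producing partner of a matched IDH1 knockdown line; potency means the concentration at half of the fitted maximal effect; 0% = DMSO-treated cells and -100% = media-only wells without cells; nearly all actives have a fitted effect of over 55% in size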
#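 Viability by CellTiter-Glo luminescence after 48 h compound exposure at 37C of HT-1080-NT cells (750/well, RPMI, 5% FBS). % activity scaled between DMSO wells and medium-only wells, then curve-fitted and categorized by curve class.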
# The depositor's hits bear a star; ? = inconclusive; / = no result given; [ ] = remark or other dose. An excerpt weighted towards active compounds, which were near 19% of everything screened. Unless noted, the call rests on the fitted dose curve; in most records, active means well fitted curve in the direction sought with a large enough effect; inconclusive means small, poorly fitted or top-dose-only effect, or another doubt; inactive means no such curve, though single readings can be large; an effect the other way counts as inactive or inconclusive. Unless noted, on the % scale 0 is the no-effect control and ±100 the full control effect.
SMILES,TDP1 cell noCPT,IL-1B inflam inh,HT1080 IDH1KD tx,TDP1 cell CPT,HT1080NT lethal
CCS(=O)(=O)N1CCc2cc(C(=O)NCc3ccc(Cl)cc3)ccc21,16.4µM*,/,/,?,/
Cc1cc(C)cc(NS(=O)(=O)c2ccc3c(c2)CCCN3C(=O)C2CCC2)c1,20.6µM*,/,/,23.1µM*,/
Oc1ccc(C=NC2CCCCC2)cc1,-0.1%,-4.6,1.2%,-17.3%,-1.2%
COc1ccc(F)c(CN2CCC3(CCC(CNC(=O)c4cc(C)nn4C)O3)CC2)c1 (stereo not drawn),14.6µM*,/,/,?,/
Cc1ccnc(Nc2nc(-c3ccc(O)c(O)c3)cs2)c1,3.26µM*,-59.5*,?,2.06µM*,-25.1%
O=C(NCCCN1CCOCC1)c1ccc(Cl)c([N+](=O)[O-])c1,-2.8%,-2.3,13.0%,7.1%,15.0%
COc1cccc(/C=C(/C(=O)OCC(N)=O)c2ccccc2)c1,-26.2%,-15.9,-9.0%,-2.0%,-8.5%
Cc1ccc2onc(CC(=O)N3CCN(c4ccc(F)cc4)CC3)c2c1,?,/,/,14.6µM*,/
O=C1CS/C(=N/N=C/c2cccs2)N1,3.2%,10.0,0.9%,7.6%,13.5%
Cc1ccccc1C(=O)Nc1ccc(C(=O)N/N=C/c2ccc(F)cc2)cc1,?,-11.8,-1.2%,-9.4%,-0.4%
COCCn1c(=S)[nH]c2cc(C(=O)N3CCCC(C)C3)ccc2c1=O (stereo not drawn),?,14.7,-14.0%,25.9µM*,-4.1%
Cc1ccc(NC(=O)c2cccc(S(=O)(=O)N3CCc4ccccc4C3)c2)nc1,?,-0.5,-5.7%,?,-12.1%
COc1ccc(C2Nc3cccc4cccc(c34)N2)cc1Br,?,18.5,-5.9%,?,-20.4%
Cc1c(C(=O)NCCCN2CCCC2=O)oc2ccc(S(=O)(=O)N3CCOCC3)cc12,-17.4%,-4.7,18.2%,-12.8%,9.1%
CSc1ccccc1NC(=O)C1(C)CCN1C(=O)Cc1ccc(-c2ccccc2)cc1 (stereo not drawn),18.4µM*,0.3,?,?,?
CN(C)S(=O)(=O)N1CCC(Oc2ccc(C(=O)N3C[C@H]4CC[C@H]3C4)cc2)CC1,20.6µM*,12.0,-17.7%,11.6µM*,?
COc1ccc(C(=O)Nc2ccc3ccccc3c2)c(OC)c1,?,-2.0,-11.0%,?,-6.4%
CC(=O)Nc1ccc(S(=O)(=O)N(C)CC(=O)OCC(=O)N2CCCC2=O)cc1,-2.4%,18.5,9.7%,0.3%,13.0%
COc1ccccc1-c1nnc(SCC(=O)c2ccc(C3CCCCC3)cc2)n1Cc1ccco1,23.1µM*,-18.6,?,23.1µM*,?
C/C(=N\NC(=S)Nc1ccc(C(C)C)cc1)c1ccc2c(c1)OCO2,23.1µM*,-16.6,-27.4%,?,-23.1%
Cc1ccc(OCc2cc(C(=O)N(C)C3CCCc4ccccc43)no2)cc1C (stereo not drawn),-70.8%,-3.5,?,?,?
CCCCc1ccc(NC(=O)CN2C(=O)C3CCCCC3C2=O)cc1 (stereo not drawn),?,-75.9*,-2.3%,?,-7.4%
O=C(CSc1nc(-c2cccs2)cc(C(F)(F)F)n1)Nc1cc(OCC(F)(F)C(F)F)cc([N+](=O)[O-])c1,11.6µM*,5.2,?,8.2µM*,?
CCN1CCCC1CNC(=O)c1[nH]c2ccc(OC)cc2c1C (stereo not drawn),15.0%,-7.5,3.5%,4.9%,2.1%
CCOC(=O)C1(CCOc2ccccc2)CCN(CC=C(C)C)CC1,?,-8.5,-2.5%,?,-0.3%
